Measurements as given in PubChem BioAssay (Tox21).
Where “and” joins values, the source holds several entries; their conditions need not be identical. Identical values can stand only once. Results filed as inconclusive are left out. The source holds several records for some structures; these can differ, active in one and inactive in another. Calls of active or inactive are those of the source. Unless noted, calls come from the whole dose curve; as a rule, active = well fitted curve in the direction sought with a large enough effect in the repeat runs; inconclusive = weak or mixed curves; inactive = no such curve, though single readings can be large; an effect the other way counts as inactive or inconclusive.

How the values were obtained:
[1] = qHTS assay for small molecules that induce genotoxicity in human embryonic kidney cells expressing luciferase-tagged ATAD5 (AID 651632); note: nearly all actives have a fitted effect of over 15% in size; note: potency is the fitted concentration of half-maximal effect
Method in brief: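 ATAD5-luc HEK293T, 2,000 cells/well; cpd or DMSO pin-transferred; 16 hr, 37C/5% CO2; Amplite 30 min RT; luminescence.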

[2] = qHTS assay for small molecule agonists of the p53 signaling pathway - cell viability (AID 651633; calls by dose curve; note: series mostly up to about 83 µM; nearly all actives have a fitted effect of over 30% in size)
Method in brief: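 Viability counter-read: CellTiter-Glo luminescence (30 min, room temperature) in the same p53RE-bla plates. These plates had been exposed to compounds for 16 h at 37 C.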

[3] = qHTS assay for small molecules that induce genotoxicity in human embryonic kidney cells expressing luciferase-tagged ATAD5 - cell viability (AID 651634; calls by dose curve; note: nearly all actives have a fitted effect of over 25% in size; note: potency is the fitted concentration of half-maximal effect)
Method in brief: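 Fluorescence from CellTiter-Fluor, reporting protease activity within live cells, served as the viability read-out. HEK293T cells carrying luciferase-tagged ATAD5 had been treated with compound for 15.5 hr at 37C.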

[4] = qHTS assay for small molecule disruptors of the mitochondrial membrane potential - cell viability (AID 720634; calls by dose curve; note: nearly all actives have a fitted effect of over 20% in size; note: potency is the fitted concentration of half-maximal effect)
Method in brief: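 Cells: HepG2, 2,000/well, attached overnight. Compound 1 hr, 37 C/5% CO2. +m-MPI dye, +CellTiter-Glo 30 min RT. Readout: luminescence (ATP).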

[5] = qHTS assay for small molecule disruptors of the mitochondrial membrane potential (AID 720635); note: potency is the fitted concentration of half-maximal effect
Method in brief: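 Mitochondrial membrane potential tracked with Mito-MPS dye, red aggregates (ex 540/em 590 nm) against green monomers (ex 490/em 535 nm). Compound treatment 1 hr at 37C, dye 30 min in HepG2.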

[6] = qHTS assay to test for compound auto fluorescence at 590 nm (red) in HepG2 cells (AID 720674)
Method in brief: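 Red autofluorescence (Ex/Em 540/590 nm, Rose Bengal sodium equivalents) was measured in HepG2 cells, 2,000 per well in MEM plus 10% FBS, plated overnight at 37 C. Readings were taken 1 hr after adding 23 nL compound or DMSO, at 37 C and 5% CO2.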

[7] = qHTS assay to test for compound auto fluorescence at 460 nm (blue) in HEK293 cells (AID 720678)
Method in brief: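 Triamterene serves as the blue fluorophore standard. Compound signal at 405/460 nm is read in HEK293 wells (2,000 cells, 10% dialyzed FBS) after overnight treatment at 37C.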

[8] = qHTS assay to test for compound auto fluorescence at 590 nm (red) in HEK293 cells (AID 720679)
Method in brief: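 We plated HEK293 cells in 10% dialyzed FBS medium, let them adhere for 4-5 hr, then added 23 nL compound. Overnight at 37C and 5% CO2 preceded fluorescence measurement at 540/590nm.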

[9] = qHTS assay to test for compound auto fluorescence at 535 nm (green) in HEK293 cells (AID 720680)
[10] = qHTS assay to test for compound auto fluorescence at 460 nm (blue) in HEK293 cell free culture (AID 720681)
Method in brief: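 Blue fluorescence (Ex 405/Em 460 nm, triamterene-equivalent) was read immediately after pin transfer of compound or DMSO into medium (DMEM, 10% FBS) without cells.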

[11] = qHTS assay to test for compound auto fluorescence at 535 nm (green) in HEK293 cell free culture (AID 720682)
Method in brief: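 Compounds were pin-transferred into cell-free DMEM with 10% FBS, and green fluorescence was read at excitation 485 nm and emission 535 nm. Intensities were expressed as fluorescein-equivalent values.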

[12] = qHTS assay to test for compound auto fluorescence at 590 nm (red) in HEK293 cell free culture (AID 720683)
Method in brief: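 Red-channel autofluorescence of compounds in culture medium (DMEM, 10% FBS), no cells, measured at 540/590 nm. Rose Bengal sodium is the reference fluorophore for equivalence.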

[13] = qHTS assay to test for compound auto fluorescence at 590 nm (red) in HepG2 cell free culture (AID 720684)
Method in brief: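 Steps: dispense MEM/10% FBS medium, no cells; pin compound or DMSO vehicle; read red channel, Ex/Em 540/590 nm. Output given as Rose Bengal sodium equivalents.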

[14] = qHTS assay to test for compound auto fluorescence at 460 nm (blue) in HepG2 cell free culture (AID 720685)
Method in brief: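 Compound (23 nL) or DMSO pinned into cell-free MEM with 10% FBS; blue fluorescence read at 405/460 nm excitation/emission, expressed as auto-fluorescence equivalency to triamterene.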

[15] = qHTS assay to test for compound auto fluorescence at 535 nm (green) in HepG2 cell free culture (AID 720686)
[16] = qHTS assay to test for compound auto fluorescence at 460 nm (blue) in HepG2 cells (AID 720687)
Method in brief: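 Blue-channel autofluorescence (Ex/Em 405/460 nm, triamterene-equivalent) was measured after 1 hr compound exposure at 37 C, 5% CO2. Cells were HepG2, plated overnight at 37 C in MEM plus 10% FBS.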

[17] = qHTS assay for small molecule agonists of the p53 signaling pathway (AID 651631; calls by dose curve; note: nearly all actives have a fitted effect of over 15% in size)
Method in brief: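 Readout was fluorescence from the LiveBLAzer FRET substrate, applied for 2 h at room temperature after 16 h compound exposure at 37 °C. Cells were the p53RE-bla HCT-116 line, with beta-lactamase driven by p53 response elements.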

[18] = qHTS assay to test for compound auto fluorescence at 535 nm (green) in HepG2 cells (AID 720675)
[19] = target: Glucocorticoid receptor (Homo sapiens) (UniProt P04150); assay: qHTS assay to identify small molecule agonists of the glucocorticoid receptor (GR) signaling pathway (AID 720691; active = well fitted activation curve with a large enough effect in the signal ratio in the repeat runs, not every such curve was filed as active; the % refers to the signal ratio; note: potency is the fitted concentration of half-maximal effect)
Method in brief: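 Fluorescence intensity from LiveBLAzer B/G FRET substrate (2 h, room temperature) reports beta-lactamase expression driven by the glucocorticoid response element in GR-bla HeLa cells after 18 h compound exposure at 37 C.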

[20] = target: Glucocorticoid receptor (Homo sapiens) (UniProt P04150); assay: qHTS assay to identify small molecule antagonists of the glucocorticoid receptor (GR) signaling pathway (AID 720692; active = well fitted inhibition curve with a large enough effect in the signal ratio in the repeat runs, not every such curve was filed as active; the % refers to the signal ratio; note: potency is the fitted concentration of half-maximal effect)
Method in brief: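 HeLa GR-bla cells; cmpd + dex 5 nM final, 18 h 37 C; LiveBLAzer B/G FRET substrate 2 h RT; fluorescence intensity read. Antagonist mode, qHTS.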

Measured: Potency
% is set by controls: 0 for no effect and ±100 for the full control effect.

Chain of Glucocorticoid receptor (Homo sapiens) (P04150 whole entry, looked up): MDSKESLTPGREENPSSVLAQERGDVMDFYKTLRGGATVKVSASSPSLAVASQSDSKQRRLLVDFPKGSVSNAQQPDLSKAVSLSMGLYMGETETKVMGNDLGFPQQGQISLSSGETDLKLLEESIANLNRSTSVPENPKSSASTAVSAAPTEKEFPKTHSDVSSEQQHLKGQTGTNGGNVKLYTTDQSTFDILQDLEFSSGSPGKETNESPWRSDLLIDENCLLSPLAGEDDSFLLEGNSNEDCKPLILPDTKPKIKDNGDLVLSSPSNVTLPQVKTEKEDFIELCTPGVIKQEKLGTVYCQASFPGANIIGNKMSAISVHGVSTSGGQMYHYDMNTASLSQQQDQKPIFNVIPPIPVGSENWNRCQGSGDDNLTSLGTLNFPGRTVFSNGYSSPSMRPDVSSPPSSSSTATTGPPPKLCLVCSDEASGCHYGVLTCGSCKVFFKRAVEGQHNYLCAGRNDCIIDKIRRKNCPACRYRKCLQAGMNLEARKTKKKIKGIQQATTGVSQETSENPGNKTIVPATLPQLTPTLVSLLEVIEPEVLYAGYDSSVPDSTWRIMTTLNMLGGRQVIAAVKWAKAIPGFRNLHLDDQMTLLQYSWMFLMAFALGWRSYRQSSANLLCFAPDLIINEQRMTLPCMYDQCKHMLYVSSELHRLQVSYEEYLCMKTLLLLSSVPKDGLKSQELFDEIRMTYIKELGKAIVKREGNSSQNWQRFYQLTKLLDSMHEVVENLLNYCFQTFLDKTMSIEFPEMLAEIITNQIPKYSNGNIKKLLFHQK

Brc1ccc(Oc2cc(Br)c(Br)cc2Br)c(Br)c1
active: [5] 4.86 µM and 8.7 µM
not listed: [17] | [18] | [19] | [20]
inactive: all other assays above

COP(=S)(OC)Oc1ccc([N+](=O)[O-])cc1
active: [5] 34.4 µM
inactive and 54.5 µM (active): [4]
not listed: [1] | [3] | [9] | [11] | [19] | [20]
inactive: all other assays above

O=C(CCl)c1ccccc1
inactive and 54.9 µM (active): [20]
active: [1] 68.6 µM
not listed: [13] | [17] | [18]
inactive: all other assays above

Nc1c(Cl)cc([N+](=O)[O-])cc1Cl
active: [4] 24.3 µM | [5] 24.5 µM and 4.33 µM
not listed: [13] | [17]
inactive: all other assays above

CCCCCCCCC(=O)NCc1ccc(O)c(OC)c1
active: [19] 30.1 µM
not listed: [5] | [9] | [17] | [18] | [20]
inactive: all other assays above

C#CCOS(=O)OC1CCCCC1Oc1ccc(C(C)(C)C)cc1 (centres undefined)
inactive and 3.86 µM (active): [4]
active: [5] 15.4 µM and 24.3 µM | [20] 43.7 µM
not listed: [9] | [11] | [17] | [18]
inactive: all other assays above

C1=Cc2cccc3cccc1c23
not listed: [5] | [17] | [18]
inactive: all other assays above

Cc1c(COC(=O)[C@@H]2[C@H](/C=C(\Cl)C(F)(F)F)C2(C)C)cccc1-c1ccccc1
active: [5] 26.7 µM and 34.3 µM
not listed: [2] | [11] | [17] | [19] | [20]
inactive: all other assays above

S=C1NCCN1
not listed: [1] | [4] | [5] | [9] | [11] | [19] | [20]
inactive: all other assays above

CCOCN(C(=O)CCl)c1c(C)cccc1CC
not listed: [5] | [9] | [11] | [17] | [18] | [20]
inactive: all other assays above

CCCCN(CC)c1c([N+](=O)[O-])cc(C(F)(F)F)cc1[N+](=O)[O-]
active: [5] 6.86 µM
not listed: [11] | [13] | [17]
inactive: all other assays above

Oc1cc(Cl)c(Cl)cc1Cl
active: [5] 5.96 µM [middle of 4 runs]
not listed: [4] | [9] | [17] | [18] | [19] | [20]
inactive: all other assays above

C=C(C)[C@H]1Cc2c(ccc3c2O[C@@H]2COc4cc(OC)c(OC)cc4[C@@H]2C3=O)O1
active: [3] 139 nM and 486 nM | [4] 11.9 µM and 31 µM and 12.2 µM | [5] 15 µM and 31 µM and 4.86 µM
not listed: [2] | [11] | [13] | [17] | [20]
inactive: all other assays above

C[C@]12CCC(=O)C[C@@H]1CC[C@@H]1[C@@H]2CC[C@]2(C)[C@@H](O)CC[C@@H]12
not listed: [1] | [4] | [5] | [9] | [13] | [19] | [20]
inactive: all other assays above

CCc1cccc(CC)c1N(COC)C(=O)CCl
not listed: [5] | [9] | [17] | [18] | [20]
inactive: all other assays above
